Results from the supplement of paper PMC6411743.
± gives the standard deviation of the averaged measurements. Of roughly 5,400 targets only a part is listed; those with the largest changes were picked by preference.

Compound: Nc1nc2c(ncn2[C@@H]2O[C@H](COP(=O)(O)OP(=O)(O)OP(=O)(O)O)[C@@H](O)[C@H]2O)c(=O)[nH]1 [guanosine triphosphate]
Test: NP40-soluble protein abundance relative to vehicle (solubility fold change) (ratio); higher = more soluble protein in presence of GTP
Description: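 Solubility proteome profiling in Jurkat crude lysate. Lysate was treated with Mg-GTP (0.1-10 mM) for 10 min at room temperature and 3 min at 37 °C, then solubilised with 0.8% NP40 and benzonase, followed by ultracentrifugation. Proteins were quantified by TMT10 LC-MS/MS; the value is the NP40-soluble abundance relative to the NP40-processed vehicle, from 3 independent experiments.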

UniProt Q9UJ83, sequence (Q9UJ83 whole entry): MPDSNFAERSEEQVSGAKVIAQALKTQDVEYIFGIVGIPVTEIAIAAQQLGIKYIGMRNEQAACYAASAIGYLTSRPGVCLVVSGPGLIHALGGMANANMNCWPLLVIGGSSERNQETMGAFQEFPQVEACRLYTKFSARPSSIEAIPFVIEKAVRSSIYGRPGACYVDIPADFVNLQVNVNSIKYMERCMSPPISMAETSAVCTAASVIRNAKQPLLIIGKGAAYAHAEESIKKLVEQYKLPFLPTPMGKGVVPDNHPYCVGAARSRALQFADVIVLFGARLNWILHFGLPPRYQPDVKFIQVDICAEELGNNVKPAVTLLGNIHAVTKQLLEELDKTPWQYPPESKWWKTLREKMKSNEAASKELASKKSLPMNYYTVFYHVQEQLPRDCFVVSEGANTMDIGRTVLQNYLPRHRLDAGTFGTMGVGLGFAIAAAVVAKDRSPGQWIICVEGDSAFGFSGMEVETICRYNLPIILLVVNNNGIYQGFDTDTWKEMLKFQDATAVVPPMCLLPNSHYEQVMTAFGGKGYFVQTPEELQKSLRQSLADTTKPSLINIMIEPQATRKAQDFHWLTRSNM
UniProt Q9Y6V7, sequence (Q9Y6V7 whole entry): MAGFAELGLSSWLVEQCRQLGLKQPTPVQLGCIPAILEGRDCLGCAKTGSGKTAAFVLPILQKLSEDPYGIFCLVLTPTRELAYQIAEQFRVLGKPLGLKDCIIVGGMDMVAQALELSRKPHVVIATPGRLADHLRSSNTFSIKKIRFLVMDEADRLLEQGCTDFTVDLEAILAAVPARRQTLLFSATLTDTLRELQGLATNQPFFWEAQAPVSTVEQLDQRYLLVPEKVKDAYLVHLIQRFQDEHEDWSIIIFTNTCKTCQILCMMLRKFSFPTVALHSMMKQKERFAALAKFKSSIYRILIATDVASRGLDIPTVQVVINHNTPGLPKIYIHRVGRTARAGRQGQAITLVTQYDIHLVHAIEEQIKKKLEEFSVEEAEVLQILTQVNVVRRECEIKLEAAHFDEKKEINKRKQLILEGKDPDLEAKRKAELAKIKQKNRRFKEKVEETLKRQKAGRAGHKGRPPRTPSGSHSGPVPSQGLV
UniProt Q9BUQ8, sequence (Q9BUQ8 whole entry): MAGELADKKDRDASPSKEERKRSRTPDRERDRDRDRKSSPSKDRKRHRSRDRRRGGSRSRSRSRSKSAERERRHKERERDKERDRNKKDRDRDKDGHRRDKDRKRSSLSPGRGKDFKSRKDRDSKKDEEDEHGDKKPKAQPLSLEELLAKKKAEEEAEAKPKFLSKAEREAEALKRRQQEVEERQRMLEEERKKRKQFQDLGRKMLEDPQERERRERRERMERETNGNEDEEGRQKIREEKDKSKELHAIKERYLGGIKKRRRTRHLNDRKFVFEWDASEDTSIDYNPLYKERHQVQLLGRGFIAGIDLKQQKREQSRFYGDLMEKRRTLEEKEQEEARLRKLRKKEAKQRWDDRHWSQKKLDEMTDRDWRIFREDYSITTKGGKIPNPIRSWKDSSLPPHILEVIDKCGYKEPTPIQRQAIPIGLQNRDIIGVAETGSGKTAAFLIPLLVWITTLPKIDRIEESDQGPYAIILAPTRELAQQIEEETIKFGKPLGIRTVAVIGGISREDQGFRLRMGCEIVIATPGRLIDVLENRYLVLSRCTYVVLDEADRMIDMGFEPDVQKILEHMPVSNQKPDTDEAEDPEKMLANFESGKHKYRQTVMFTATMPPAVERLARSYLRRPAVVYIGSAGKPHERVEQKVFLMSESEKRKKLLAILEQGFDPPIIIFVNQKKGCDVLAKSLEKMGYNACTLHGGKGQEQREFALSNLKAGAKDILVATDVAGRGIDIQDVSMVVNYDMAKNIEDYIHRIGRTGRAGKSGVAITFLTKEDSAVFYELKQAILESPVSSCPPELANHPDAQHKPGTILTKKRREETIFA
UniProt Q9NVR5, sequence (Q9NVR5 whole entry): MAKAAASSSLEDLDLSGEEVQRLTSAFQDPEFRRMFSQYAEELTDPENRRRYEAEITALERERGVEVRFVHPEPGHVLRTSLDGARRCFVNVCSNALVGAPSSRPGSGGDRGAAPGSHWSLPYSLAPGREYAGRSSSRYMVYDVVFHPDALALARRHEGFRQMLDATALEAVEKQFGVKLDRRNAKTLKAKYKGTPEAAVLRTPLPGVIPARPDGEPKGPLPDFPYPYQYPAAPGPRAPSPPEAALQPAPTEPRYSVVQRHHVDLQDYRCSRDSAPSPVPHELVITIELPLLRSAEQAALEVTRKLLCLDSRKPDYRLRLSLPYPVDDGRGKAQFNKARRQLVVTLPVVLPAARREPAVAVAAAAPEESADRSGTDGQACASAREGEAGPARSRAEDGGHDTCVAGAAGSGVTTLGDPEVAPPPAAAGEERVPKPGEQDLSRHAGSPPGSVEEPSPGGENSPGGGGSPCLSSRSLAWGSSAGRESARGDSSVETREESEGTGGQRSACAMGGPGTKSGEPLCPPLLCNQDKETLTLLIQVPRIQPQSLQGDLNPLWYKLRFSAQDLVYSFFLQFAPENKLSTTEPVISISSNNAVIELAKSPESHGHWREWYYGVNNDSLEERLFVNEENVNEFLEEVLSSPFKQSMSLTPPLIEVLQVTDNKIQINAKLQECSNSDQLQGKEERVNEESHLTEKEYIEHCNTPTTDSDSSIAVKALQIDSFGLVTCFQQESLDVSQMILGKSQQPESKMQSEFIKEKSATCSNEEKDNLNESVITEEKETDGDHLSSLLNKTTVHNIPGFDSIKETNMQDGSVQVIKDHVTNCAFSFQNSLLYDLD
UniProt Q9NX05, sequence (Q9NX05 whole entry): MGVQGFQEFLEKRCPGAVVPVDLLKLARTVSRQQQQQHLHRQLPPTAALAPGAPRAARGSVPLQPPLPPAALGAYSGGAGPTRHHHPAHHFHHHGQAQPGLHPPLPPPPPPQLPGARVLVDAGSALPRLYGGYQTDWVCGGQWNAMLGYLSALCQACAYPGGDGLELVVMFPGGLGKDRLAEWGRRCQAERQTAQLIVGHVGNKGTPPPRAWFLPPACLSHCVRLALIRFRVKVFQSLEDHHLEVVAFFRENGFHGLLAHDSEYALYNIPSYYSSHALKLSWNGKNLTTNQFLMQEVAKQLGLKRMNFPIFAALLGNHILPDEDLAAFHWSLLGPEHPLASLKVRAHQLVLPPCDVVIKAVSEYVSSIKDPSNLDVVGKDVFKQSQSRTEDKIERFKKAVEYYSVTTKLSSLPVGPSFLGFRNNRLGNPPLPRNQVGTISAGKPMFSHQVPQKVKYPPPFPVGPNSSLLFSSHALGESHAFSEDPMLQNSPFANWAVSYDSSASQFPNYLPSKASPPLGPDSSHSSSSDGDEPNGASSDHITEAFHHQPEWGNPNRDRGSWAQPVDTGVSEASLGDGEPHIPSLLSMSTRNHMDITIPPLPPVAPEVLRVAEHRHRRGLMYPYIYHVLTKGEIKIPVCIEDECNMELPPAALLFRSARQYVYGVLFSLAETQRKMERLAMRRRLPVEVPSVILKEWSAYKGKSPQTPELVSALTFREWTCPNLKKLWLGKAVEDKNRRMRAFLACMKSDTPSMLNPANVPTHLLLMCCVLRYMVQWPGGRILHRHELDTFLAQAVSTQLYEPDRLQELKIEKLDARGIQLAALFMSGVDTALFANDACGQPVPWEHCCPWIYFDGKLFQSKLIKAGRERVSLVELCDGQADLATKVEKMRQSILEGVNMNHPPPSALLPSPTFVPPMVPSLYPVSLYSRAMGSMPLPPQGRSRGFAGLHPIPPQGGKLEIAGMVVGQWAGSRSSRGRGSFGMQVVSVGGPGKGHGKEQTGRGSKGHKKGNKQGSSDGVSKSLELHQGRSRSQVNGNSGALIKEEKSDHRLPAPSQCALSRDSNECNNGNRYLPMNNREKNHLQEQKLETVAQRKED

Target	NP40-soluble protein abundance (concentration: 0.1mM)	NP40-soluble protein abundance (concentration: 0.5mM)	NP40-soluble protein abundance (concentration: 1mM)	NP40-soluble protein abundance (concentration: 2mM)	NP40-soluble protein abundance (concentration: 4mM)	NP40-soluble protein abundance (concentration: 6mM)	NP40-soluble protein abundance (concentration: 8mM)	NP40-soluble protein abundance (concentration: 10mM)
UniProt Q9UJ83|Q9UJ83-2|Q9UJ83-3	1.067 ± 0.0066	1.03 ± 0.11	0.98 ± 0.05	1.01 ± 0.11	0.987 ± 0.04	0.958 ± 0.08	0.926 ± 0.021	0.9129 ± 0.0074
UniProt Q9NVR5	0.928 ± 0.076	0.944 ± 0.078	0.923 ± 0.048	0.885 ± 0.16	0.866 ± 0.12	0.931 ± 0.13	0.869 ± 0.086	0.906 ± 0.082
DDX49 (UniProt Q9Y6V7)	1.02 ± 0.056	1.01 ± 0.047	1.03 ± 0.026	1.05 ± 0.072	1.12 ± 0.037	1.19 ± 0.022	1.26 ± 0.076	1.21 ± 0.077
FAM120C (UniProt Q9NX05)	1 ± 0.021	1.04 ± 0.017	1.04 ± 0.036	1.09 ± 0.065	1.12 ± 0.068	1.18 ± 0.077	1.25 ± 0.08	1.25 ± 0.061
DDX23 (UniProt Q9BUQ8)	1.04 ± 0.036	1.09 ± 0.067	1.19 ± 0.12	1.27 ± 0.075	1.55 ± 0.18	1.62 ± 0.19	1.89 ± 0.28	1.93 ± 0.23
